LMP1 NFkB inh: reduces LMP1-driven NF-kappaB luciferase signal; AID 504558; inhibition, % at 12.5 µM; LMP1-induced NF-kappaB luciferase reporter cells, luminescence; 350,000 tested, 0.69% active; in the data active = inhibition above about 41%;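 also: 0% = neutral control wells and 100% = reference inhibitor control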
LGR2 inh: inhibitors of bursicon-induced Drosophila LGR2 receptor cAMP signaling; HEK293 LGR2, CRE-luciferase, bursicon-stimulated, 4 h; inhibition, % at 9.99 µM; 380,000 tested, 0.35% active; AID 720647;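 active = drop in luminescence signal, shown as inhibition above about 50% in the replicate tests, limit read from the data, passing the limit was not always enough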;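 also: agonist challenge used bursicon conditioned medium at about half maximal strength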
HSF1 inh: HSF1 inhibition; 300,000 tested, 0.77% active; NIH3T3-HGL HSE-luciferase, MG132-induced, luminescence 8 h; stronger effect = lower value; activity change, negative = inhibition, % at 7.5 µM (by protocol);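 active = more than half of replicate wells show activity change below -50%, luminescence cut by over half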;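 also: luciferase reports HSF-1 transcriptional activity via heat shock element; 0% = median of DMSO wells and -100% = zero luminescence signal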
HSF-1 act: increases HSF-1 driven luciferase reporter signal; AID 504408; 300,000 tested, 1.7% active; activation, % at 9 µM; NIH3T3-HGL HSF-1 luciferase reporter, MG132, 8 h; 100% = twice DMSO control signal;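 active = mean replicate activation of at least 50% with a set share of replicates each reaching 50%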;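 also: 0% = median of the neutral control wells and 100% = twice that signal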
TWEAK-Fn14 inh: inhibitors of TWEAK-Fn14 interaction signaling; TWEAK-stimulated Fn14 reporter cells, luciferase luminescence, 8 h; inhibition, % at 10 µM; 360,000 tested, 2% active; AID 1159606; in the data active = inhibition above about 50%
TROY signal inh: blocks TROY-dependent signaling in reporter cells. Q293 LMP1-TROYcd NF-kB luciferase reporter, 4 h. inhibition, % at 10 µM. 360,000 tested, 0.98% active. AID 1347056;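 active = compounds whose plate-normalised and pattern-corrected inhibition of the luciferase reporter signal at the single screening dose is 50% or more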
Starred values were filed as active, the others as inactive; · = no result given. This is a sample that favours compounds with a hit; in the whole collection about 3.6% have one here.

SMILES	LMP1 NFkB inh	LGR2 inh	HSF1 inh	HSF-1 act	TWEAK-Fn14 inh	TROY signal inh
CCc1nc2ccccc2c(C(=O)OCC(=O)Nc2cccc(S(=O)(=O)N3CCOCC3)c2)c1C	30	·	-4	2	97*	68*
CC(C)(C)C(=O)Nc1ccc(NC(=O)c2ccco2)nc1	81*	98*	-91*	-91	104*	85*
COCC(C)NC(=O)c1noc2c1CCc1cc(OC)ccc1-2 (stereo unspecified)	-23	-69	49	71*	-2	-50
O=C(NCCn1cc(SCc2ccc(F)cc2)c2ccccc21)c1ccccc1F	-7	·	6	-5	51*	28
CCC(=O)N1CC[C@H]2[C@H](CO)Nc3ccc(-c4ccc(C(=O)N(C)C)cc4)cc3[C@H]21	·	-17	·	·	·	·
CCN(C(=O)c1cccc(S(=O)(=O)N2CCCCC2)c1)C1CCS(=O)(=O)C1 (stereo unspecified)	1	9	28	57*	-7	17
C=CCN(CC(O)c1cccc([N+](=O)[O-])c1)C(C)CCc1ccccc1 (stereo unspecified)	6	-7	-78*	-83	-32	-13
O=C(Nc1ccccc1C(=O)O)c1cc(S(=O)(=O)N2CCCCC2)c(Cl)cc1Cl	33	7	-24	-27	56*	26
CCC1CCCCN1C(=O)c1cc2c(=O)n3cccc(C)c3nc2s1 (stereo unspecified)	-14	·	-64*	-68	-7	-26
CCOC(=O)COc1ccc(/C=C/[N+](=O)[O-])c(OCC(=O)OCC)c1	7	12	161	197*	-48	48
CCOC(=O)c1cc(-c2cccc(C(F)(F)F)c2)nc2nc(SC)[nH]c(=O)c12	-4	-23	2	-6	2	0
C[C@@H]1CN([C@H](C)CO)C(=O)c2cc(N(C)C)ccc2O[C@@H](C)CCCCO[C@@H]1CN(C)C(=O)Nc1cccc2ccccc12	·	5	·	·	·	·
Cc1ccnc(NC(=O)c2sc3ccccc3c2Cl)c1	61*	87*	-26	-9	75*	54*
COc1ccc(-n2nnc3c(SCC(=O)N4CCCc5ccccc54)ncnc32)cc1	22	-25	30	57*	-8	6
CCS(=O)(=O)c1ccc(N=Nc2ccc(O)c3ncccc23)c(OC)c1	-14	47	-60*	-57	65*	39
O=C(C[C@@H]1CC[C@H](NC(=O)c2cnccn2)[C@H](CO)O1)NCc1ccccc1F	·	7	·	·	·	·
CCCCc1ccc(-c2ccc(Br)cc2)nc1	-33	34	21	58*	1	1
CCn1cc(/C=C(\NC(=O)c2ccc(C)cc2)C(=O)NCCCN2CCOCC2)c2ccccc21	-7	-8	-3	-2	-10	-29
CC(C)C(=O)Nc1ccc2c(c1)C(=O)N(C)[C@H]1CC[C@H](CC(=O)NC3CCCC3)O[C@H]1CO2	·	12	·	·	·	·
Cc1noc(C)c1NC(=O)N(C)C[C@H]1OCCCC[C@@H](C)Oc2ccc(NS(=O)(=O)c3c(C)noc3C)cc2C(=O)N([C@@H](C)CO)C[C@H]1C	·	8	·	·	·	·
CC(C)C(=O)Nc1nc(-c2ccc(S(=O)(=O)N3CCOCC3)cc2)cs1	6	-6	3	5	-1	3
CCC(=O)N1[C@@H](CO)[C@@H](c2ccccc2)C12CN(C(=O)NC1CCCC1)C2	·	22	·	·	·	·
COC(=O)C[C@@H]1CC[C@H](NS(=O)(=O)c2ccccc2F)[C@H](CO)O1	·	-4	·	·	·	·
O=C(CN1CCN(S(=O)(=O)c2ccccc2C(F)(F)F)CC1)NCc1cccs1	-13	-13	1	-4	2	0
O=C(Nc1ccc(C(=O)N2CCOCC2)cc1)c1cnn2c(C(F)F)cc(-c3ccccc3)nc12	5	3	13	54*	-5	0
CCC(=O)Nc1ccc2nc(C3CC3)n(Cc3ccc(C(C)(C)C)cc3)c(=O)c2c1	-31	-63	-59*	-64	66*	75*
CCCNC(=O)C[C@H]1CC[C@@H]2[C@@H](COc3ccc(NC(=O)Nc4c(C)noc4C)cc3C(=O)N2C)O1	·	13	·	·	·	·
NC(=O)COC(=O)c1cc(=O)[nH]c2ccccc12	-1	2	-62*	-71	5	5
CC(C)NC(=O)N(C)C[C@@H]1Oc2ccc(NC(=O)Nc3ccc(F)cc3)cc2C(=O)N([C@H](C)CO)C[C@@H]1C	·	5	·	·	·	·
CC(C)NC(=O)Nc1cccc2c1O[C@H](CN(C)S(=O)(=O)c1ccc(Cl)cc1)[C@@H](C)CN([C@@H](C)CO)C2=O	·	-18	·	·	·	·

Bioassay records from PubChem.
